BL2 CD40 inh – CD40 pathway inhibition in BL2 cells. BL2 NF-kB luciferase reporter, CD40L-induced, 4 h. inhibition, % at 10 µM. hit rate 0.94% among 83,000;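 active = mean inhibition of at least 50% with a set share of replicates also reaching that level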;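 also: 0% = neutral control wells and 100% = IKK inhibitor VII at 50 µM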
Active calls of the source: *; + = active, no number; ! = a repeat was not active; [ ] = another dose, or the depositor's remark. Only a selection was taken, and hits are over-represented in it overall.

SMILES | BL2 CD40 inh
Cc1ccc(C)c([N+](=O)[O-])c1 | 11.8
CCN(CC)CC(=O)Nc1c(C)cc(C(C)(C)C)cc1C | -37.7
O=C1CC(=O)OC(c2ccc([N+](=O)[O-])cc2)O1 | 85.7*
CC(C)NC(=O)N(C)C[C@@H]1Oc2ccccc2CC(=O)N(C)C[C@@H]1C | -0.2
O=C(C1CCCC1)N1C[C@@H]2[C@H](c3ccccc31)[C@H](CO)N2C(=O)c1ccccc1 | 10.0
Cc1ccc(S(=O)(=O)Nc2cccc3c2O[C@@H](CN(C)CC2CC2)[C@H](C)CN([C@@H](C)CO)C3=O)cc1 | -9.2
COc1cccc(-c2ccc(C3[C@H]4CNC[C@@H]3N4S(=O)(=O)c3cccc(Cl)c3)cc2)c1 (stereo partly drawn) | -27.6
CC(C)NC(=O)N(C)C[C@H]1Oc2c(cccc2[N+](=O)[O-])C(=O)N(C)C[C@@H]1C | 8.2
C[C@@H]1CN([C@@H](C)CO)C(=O)c2c(c3ccccc3n2C)-c2ccccc2CO[C@H]1CN(C)CC1CCCCC1 | -2.9[25 µM]
O=C1c2ccccc2-c2nc3ccccc3cc21 | -83.9
O=C(NCC[C@@H]1CC[C@@H](NS(=O)(=O)c2cccc(F)c2)[C@H](CO)O1)C1CCCC1 | 2.5
O=C(c1ccc2c(c1)OCO2)N1C[C@H]2[C@@H](c3ccccc31)[C@@H](CO)N2Cc1ccccc1Cl | 2.5[25 µM]
C[C@@H]1CN([C@H](C)CO)C(=O)c2cccc(NS(=O)(=O)c3ccc(Cl)cc3)c2O[C@@H]1CN(C)Cc1ccc(C(=O)Nc2ccccc2N)cc1 | +[25 µM]
NC1=NC2(CCCCC2)n2c(nc3ccccc32)N1 | -9.2
COc1ccc(C#Cc2ccc([C@H]3[C@@H](CO)N4CCCCN(C(=O)c5ccncc5)C[C@H]34)cc2)cc1 | -3.8[25 µM]
CC[n+]1c(/C=C2/C=C(C)CC(C)(C)C2)sc2ccc(OC)cc21 | 80.0*
C[C@H](CO)N1C[C@H](C)[C@H](CN(C)Cc2ccc(C(=O)Nc3ccccc3N)cc2)Oc2c(NS(=O)(=O)c3ccc(Cl)cc3)cccc2C1=O | -33.3[25 µM]
CN1C[C@H]2[C@@H](c3ccccc31)[C@@H](CO)N2C(=O)CN1CCOCC1 | 2.9[25 µM]
C[C@H]1CN([C@@H](C)CO)C(=O)CCCn2cc(nn2)CO[C@H]1CN(C)Cc1cccc2c1OCCCO2 | 6.7[25 µM]
CC(C)(C)OC(=O)CC(S(=O)(=O)c1ccccc1)S(=O)(=O)c1ccccc1 | 66.8*
O=CNc1cc(-c2ccccc2)cn2c(-c3ccc(F)c(Cl)c3)cnc12 | -23.1
CCCC#Cc1ccc2c(c1)O[C@@H](CN(C)Cc1ccccn1)[C@H](C)CN([C@H](C)CO)S2(=O)=O | 7.1[25 µM]
CN(C)CC(=O)N[C@@H]1CC[C@H](CCn2cc(C3CCCC3)nn2)O[C@@H]1CO | 0.2
COc1cc(C(=O)NNC(=O)/C=C/c2ccccc2)cc(OC)c1OC | -8.8
O=C(Cc1ccccc1)N1CC[C@H]2[C@H](CO)Nc3ccc(-c4cccc(F)c4)cc3[C@H]21 | 4.3[25 µM]
SMILES | BL2 CD40 inh
COc1ccc(NC(=O)Nc2ccc3c(c2)C(=O)N([C@H](C)CO)C[C@@H](C)[C@@H](CN(C)Cc2ccc(C(F)(F)F)cc2)OCCCC[C@@H](C)O3)cc1 | 5.3
O=c1oc(-c2cccnc2)nc2ccccc12 | -4.5
NCCOc1ccc(C23CC4CC(CC(C4)C2)C3)cc1 | 103.7*
CCCCn1c(=N)n(CC(=O)O)c2ccccc21 | 6.4
c1csc(C2=NNC(=NC3CCCCC3)SC2)c1 | -44.5
Cc1cccc[n+]1CCCCCCCCCC[n+]1ccccc1C | 9.1
c1ccn2cc(-c3ccc4c(c3)OCCO4)nc2c1 | 66.8*
CN1C(=O)c2ccccc2C(O)c2ccccc21 (stereo not drawn) | 14.5
N#C[C@H]1[C@H](c2ccc(C3=CCCCC3)cc2)[C@@H](CO)N1C(=O)NC1CCCCC1 | 8.9
C[C@H](C(=O)N(C)C[C@@H]1OCc2ccccc2-c2c(n(C)c3ccccc23)C(=O)N([C@@H](C)CO)C[C@@H]1C)c1ccccc1 | 5.8
CN(C)S(=O)(=O)c1ccc(NC=O)cc1 | 27.0*
N#Cc1cccc(-c2ccc([C@@H]3[C@H]4CN(C(=O)Nc5cccc(F)c5)CCCCN4[C@H]3CO)cc2)c1 | 17.6[25 µM]
Cc1cc(NC(=O)c2cc(-c3ccccc3)on2)no1 | -48.8
O=C(/C=C/c1ccccc1)CC(O)(c1ccccc1)C(F)(F)C(F)F (stereo not drawn) | 55.5*
O=C(c1ccccc1)c1cc(-c2ccccc2)on1 | 73.3*
CC(=O)Nc1ccc([N+](=O)[O-])cn1 | -1.7
O=S(=O)(c1ccccc1)N1CC[C@@H]2[C@H]1c1cc(C#CC3CCCCC3)ccc1N[C@@H]2CO | -4.1[25 µM]
N#C[C@H]1[C@@H](c2ccc(C#CC3CCCCC3)cc2)[C@H](CO)N1C(=O)Nc1ccc(F)cc1 | 54.9*[25 µM]
COc1ccc(CN(C)C[C@@H]2Oc3ccc(NC(=O)Nc4ccc5c(c4)OCO5)cc3CC(=O)N([C@@H](C)CO)C[C@H]2C)cc1 | 0.7[25 µM]
COC(=O)C1CC2=CC(=O)CCC2(C)C23OC2CC2(C)C(CCC24CCC(=O)O4)C13 (stereo not drawn) | 1.7[25 µM]
COc1cccc(CN2C[C@@H]3N[C@H](C2)C3c2ccc(-c3ccccc3OC)cc2)c1 (stereo partly drawn) | -2.0
O=C(Nc1ccccc1Cl)N1[C@@H]2CNC[C@H]1C2c1ccc(-c2ccccc2)cc1 (stereo partly drawn) | 3.7
C[C@@H]1CN([C@H](C)CO)C(=O)CCCn2cc(nn2)CO[C@@H]1CN(C)C(=O)C1CCCCC1 | -2.9
N#C[C@@H]1[C@H](c2ccccc2-c2ccc(F)cc2)[C@H](CO)N1C(=O)NC1CCCC1 | 2.2
COc1ccc2c3c(n(C)c2c1)[C@H](CO)N(C(=O)CN1CCOCC1)CC31CCN(C(=O)Nc2cccc(F)c2)CC1 | 6.5[25 µM]
SMILES | BL2 CD40 inh
O=C(C[C@@H]1C[C@H]2c3cc(NC(=O)NC4CCCCC4)ccc3O[C@H]2[C@H](CO)O1)NCC1CC1 | 2.2
COc1cccc(NC(=O)C[C@@H]2CC[C@@H]3[C@H](COc4ccc(NC(=O)C5CCC5)cc4C(=O)N3C)O2)c1 | 15.9
COCC#Cc1ccc([C@@H]2[C@@H](CO)N3C(=O)CN(C(=O)Nc4ccccc4F)C[C@@H]23)cc1 | -16.8[25 µM]
O=C(c1ccncc1)N1CC[C@@H]2[C@@H](CO)Nc3ccc(-c4ccc(F)cc4)cc3[C@@H]21 | +[25 µM]
COc1ccc(NC(=O)N(C)C[C@H]2Oc3ccc(NS(=O)(=O)c4ccc(F)cc4)cc3C(=O)N([C@@H](C)CO)C[C@H]2C)cc1 | 0.4
CCC(=O)N1[C@@H](CO)[C@H](c2ccccc2)C12CN(C(=O)c1ccc3c(c1)OCO3)C2 | -10.7[25 µM]
O=C(C[C@@H]1CC[C@H]2[C@@H](COC[C@@H](O)CN2CC2CCCC2)O1)NCc1ccc(Cl)cc1 | 4.9
C[C@H](CO)N1C[C@H](C)[C@H](CN(C)Cc2cccc(F)c2)OCc2ccccc2-c2c(n(C)c3ccccc23)C1=O | 10.4
CCC(=O)N1[C@H](C#N)[C@H](c2ccccc2-c2ccccc2)[C@H]1CO | 1.1[25 µM]
COc1ccccc1S(=O)(=O)N[C@@H]1CC[C@H](CCNC(=O)C2CCCC2)O[C@@H]1CO | -3.9
C[C@@H]1CN([C@@H](C)CO)C(=O)c2ccccc2-c2ccccc2CO[C@@H]1CN(C)C(=O)[C@H](Cc1ccccc1)N(C)C | -2.9[25 µM]
COc1ccc(-c2ccc(C3[C@H]4CNC[C@@H]3N4C(=O)Nc3ccccc3F)cc2)cc1 (stereo partly drawn) | -41.0
COc1ccccc1C#Cc1ccc([C@H]2[C@H](C#N)N(C(=O)C3CCC3)[C@H]2CO)cc1 | 30.8[25 µM]
CNc1c2cccc(C)c2nc2c(C(=O)NCCN(C)C)cccc12 | 85.5*
